# Data taken from PubChem BioAssay (NCATS).
# Results filed as inconclusive are left out. Entries that show only a call come without a potency. Active and inactive are the calls of the source. The call rests on the fitted dose curve; in most records, active means well fitted curve in the direction sought with a large enough effect; inconclusive means small, poorly fitted or top-dose-only effect, or another doubt; inactive means no such curve, though single readings can be large; an effect the other way counts as inactive or inconclusive.
# Columns and labels:
# [1] = molecular target: Glutathione peroxidase 1 (Homo sapiens) (UniProt P07203); assay: Primary qHTS Assay for Inhibitors of Recombinant Selenoprotein Glutathione Peroxidase 1 (GPX1) (AID 1845191); settings: outcome: dose series up to 48.8 µM; further: nearly all actives have a fitted effect of over 65% in size
# Glutathione peroxidase 1 (Homo sapiens), sequence (P07203 whole entry, looked up): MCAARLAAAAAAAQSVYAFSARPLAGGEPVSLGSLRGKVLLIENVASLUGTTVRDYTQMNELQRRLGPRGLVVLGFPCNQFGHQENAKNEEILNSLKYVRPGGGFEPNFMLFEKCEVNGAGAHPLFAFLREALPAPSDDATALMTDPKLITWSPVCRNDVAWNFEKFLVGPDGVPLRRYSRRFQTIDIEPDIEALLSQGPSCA
# Outline: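 Recombinant GPX1 (10 nM final) was preincubated with compound for 30 min at room temperature, then reacted with 1 mM GSH, 0.5 mM CHP, 0.5 mM NADPH and 100 nM glutathione reductase; NADPH fluorescence (340/450 nm) was read at 0 and 15 min.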
# [2] = molecular target: Phospholipid hydroperoxide glutathione peroxidase GPX4 (Homo sapiens) (UniProt P36969); assay: Primary qHTS Assay for Inhibitors of Recombinant Selenoprotein Glutathione Peroxidase 4 (GPX4) (AID 1845192); further: nearly all actives have a fitted effect of over 65% in size
# Phospholipid hydroperoxide glutathione peroxidase GPX4 (Homo sapiens), sequence (P36969 whole entry, looked up): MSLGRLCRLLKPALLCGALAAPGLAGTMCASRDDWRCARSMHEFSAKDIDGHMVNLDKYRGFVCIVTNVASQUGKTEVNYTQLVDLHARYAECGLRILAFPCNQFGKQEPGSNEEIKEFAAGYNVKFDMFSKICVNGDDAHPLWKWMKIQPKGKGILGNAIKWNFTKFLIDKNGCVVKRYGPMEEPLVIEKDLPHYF
# Outline: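 GR-coupled readout: 100 nM GR, 1 mM GSH, 0.5 mM NADPH; NADPH fluorescence (ex 340/em 450 nm) read at t=0 and after 15 min RT. GPX4 200 nM, preincubated 30 min with compound; substrate 0.5 mM CHP.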
# [3] = HepG2 viability counterscreen (readout 2: ATP content) against the NCATS DSHEA and TCM libraries (AID 1794840);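 further: HepG2 cells exposed to substances for about 24 h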
# Outline: (§1)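 1,000 HepG2 cells/well, 4 h attach; compounds ~24 h, 37C/5% CO2. Readout 1: GF-AFC 25 uM final, 30 min, fluorescence 380/510 nm. Readout 2: CellTiter-Glo, 30 min RT, luminescence.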
# [4] = HepG2 viability counterscreen (readout 1: protease activity) against the NCATS DSHEA and TCM libraries (AID 1794841);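 further: cells exposed to compounds for about 24 h before the protease read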
# Outline: as §1
# [5] = molecular target: Luciferin 4-monooxygenase (Photinus pyralis) (UniProt P08659); assay: Primary firefly luciferase (FLuc) qHTS assay for identification of artifact compounds. (AID 1845220); settings: outcome: dose series up to 54.1 µM; further: nearly all actives have a fitted effect of over 60% in size
# Outline: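 Reaction readout was CCD-imaged luminescence, taken 5 min after adding 10 nM purified firefly enzyme to compound-treated wells holding 10 uM luciferin and ATP in pH 7.6 buffer.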
# [6] = Primary fluorescence-based thiol-reactive (MSTI) qHTS assay for identification of artifact compounds. (AID 1845221);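 further: series mostly up to about 54 µM; thiol-reactive compounds lower the probe fluorescence signal; nearly all actives have a fitted effect of over 65% in size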
# Outline: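 Compounds were incubated 1 h at room temperature in the dark with the MSTI probe (4 uM) in PBS pH 7.4, 2% DMSO. Signals were normalized between Acetyl-MSTI and MSTI.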
# [7] = tested on: Nanoluciferase (engineered Oplophorus gracilirostris luciferase); assay: Primary Nanoluciferase (NLuc) qHTS assay for identification of artifact compounds. (AID 1845222);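 further: NLuc secreted into diluted conditioned medium of S16 cells; series mostly up to about 54 µM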
# Outline: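 Concentration-response data were obtained by luminescence after 5 min with Nano-Glo substrate at 1:100. The enzyme was diluted S16 NLuc-expressing cell medium, preincubated with compound for 15 min at RT. Curves were fitted with a 4-parameter Hill model.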
# [8] = Primary redox qHTS assay for identification of artifact compounds. (AID 1845223)
# Outline: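 Amplex Red (25 uM) and HRP (250 mU/mL) in HBSS, with compounds for 15 min, then 250 uM DTT for 30 min, room temperature, dark. Fluorescence 525/598 nm read; normalized to DMSO and 10 uM DA3003; Hill fit.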
# [9] = molecular target: Metallo-beta-lactamase type 2 (Klebsiella pneumoniae) (UniProt C7C422); assay: qHTS to identify inhibitors of the New Delhi Metallo-beta-lactamase (NDM): assay validation screen against the NCATS LOPAC Collection (AID 1794843);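 further: nitrocefin turnover by NDM-1 measured as 485 nm absorbance at plateau; series mostly up to about 38 µM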
# Metallo-beta-lactamase type 2 (Klebsiella pneumoniae), sequence (C7C422 whole entry, looked up): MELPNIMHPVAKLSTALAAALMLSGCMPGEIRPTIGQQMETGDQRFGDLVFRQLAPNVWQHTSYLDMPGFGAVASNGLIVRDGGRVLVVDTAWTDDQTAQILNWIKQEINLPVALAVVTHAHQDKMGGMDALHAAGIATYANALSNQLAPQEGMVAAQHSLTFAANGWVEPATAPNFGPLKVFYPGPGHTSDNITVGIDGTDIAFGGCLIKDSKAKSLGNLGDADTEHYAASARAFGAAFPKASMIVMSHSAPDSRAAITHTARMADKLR
# Outline: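 NDM-1 at 2 nM final in 50 mM HEPES pH 7.0, 1 uM ZnSO4, 0.01% Tween20, preincubated with LOPAC compounds pinned in DMSO; 50 uM nitrocefin (stock) added. Hydrolysis read as absorbance at 485 nm in the plateau phase.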
smiles,measurement,setting,value
CCCCCCCCCCCC[N+](C)(C)CCOc1ccccc1,outcome,[1],inactive
same,Potency,[2],inactive
Cc1nnc2n1-c1sc(CCC(=O)N3CCOCC3)cc1C(c1ccccc1Cl)=NC2,outcome,[1],inactive
same,Potency,[2],inactive
CN1C2CCC(C)(C)C1CC(OC(=O)C(O)(c1cccs1)c1cccs1)C2 (stereo not given),outcome,[1],inactive
same,Potency,[2],inactive
COP(=S)(OC)Oc1ccc(S(N)(=O)=O)cc1,outcome,[1],inactive
Oc1ccc([C@H]2CNCc3c2ccc(O)c3O)cc1O,outcome,[1],inactive
same,Potency,[2],inactive
CC(C)[N+](C)(CCC(C(N)=O)(c1ccccc1)c1ccccc1)C(C)C,outcome,[1],inactive
same,Potency,[2],inactive
NC(=O)OCCCc1ccccc1,outcome,[1],inactive
same,Potency,[2],inactive
COP(=O)(OC)C(O)C(Cl)(Cl)Cl (stereo not given),outcome,[1],inactive
same,Potency,[2],inactive
CCCCCCCCC(=O)NCc1ccc(O)c(OC)c1,outcome,[1],inactive
same,Potency,[2],inactive
CC(C)(O)C(Cl)(Cl)Cl,outcome,[1],inactive
same,Potency,[2],inactive
CCN(CC)Cc1nccn1-c1ccc([N+](=O)[O-])cc1C(=O)c1ccccc1Cl,outcome,[1],inactive
same,Potency,[2],inactive
C[C@]12CC[C@H](O)CC1=CC[C@@H]1[C@@H]2CC[C@]2(C)C(=O)CC[C@@H]12,outcome,[3],inactive
same,outcome,[4],inactive
same,outcome,[1],inactive
same,Potency,[2],inactive
same,outcome,[5],inactive
same,outcome,[6],inactive
same,outcome,[7],inactive
same,outcome,[8],inactive
O=C(O)Cc1ccccc1,outcome,[1],inactive
same,Potency,[2],inactive
C[C@@H]1CN(C2CCC(C#N)(c3ccc(F)cc3)CC2)CC[C@]1(C(=O)O)c1ccccc1 (stereo not given in full),outcome,[1],inactive
same,Potency,[2],inactive
Clc1ccc(CO/N=C(\Cn2ccnc2)c2ccc(Cl)cc2Cl)c(Cl)c1,outcome,[1],inactive
same,Potency,[2],inactive
CCC(=O)O[C@H]1CC[C@H]2[C@@H]3CCC4=CC(=O)CC[C@]4(C)[C@H]3CC[C@]12C,outcome,[1],inactive
same,Potency,[2],inactive
C[C@@H]1O[C@@H](O[C@@H]2C=C3CC[C@@H]4[C@H](CC[C@]5(C)[C@@H](c6ccc(=O)oc6)CC[C@]45O)[C@@]3(C)CC2)[C@H](O)[C@H](O)[C@H]1O,outcome,[1],inactive
same,Potency,[2],inactive
CCC(=O)C(CCN(C)C)(c1ccccc1)c1ccccc1,outcome,[1],inactive
same,Potency,[2],inactive
c1ccc2c(c1)Sc1ccccc1N2CC1CN2CCC1CC2 (stereo not given),outcome,[1],inactive
same,Potency,[2],inactive
CC(Cc1ccccc1)NCCCCl (stereo not given),outcome,[1],inactive
same,Potency,[2],inactive
CN(C)C(=S)SSC(=S)N(C)C,outcome,[1],inactive
same,Potency,[2],inactive
O=C(O)c1nn(Cc2ccc(Cl)cc2Cl)c2ccccc12,outcome,[9],inactive
same,outcome,[1],inactive
same,Potency,[2],inactive
